The values that follow come from PubChem BioAssay AID2017 (National Center for Advancing Translational Sciences (NCATS), 2009).

Molecules are shown by their SMILES. Records with an inconclusive call do not appear. The source made the active and inactive calls. The call rests on the fitted dose curve; in most records, active means well fitted curve in the direction sought with a large enough effect; inconclusive means small, poorly fitted or top-dose-only effect, or another doubt; inactive means no such curve, though single readings can be large or run the other way.

This assay relates to 4-diphosphocytidyl-2-C-methyl-D-erythritol kinase IspE (bacterial, species not stated). Nature of the assay: Confirmatory Assay for Inhibitors of Human Galactokinase (GALK): CDP-Me assay counterscreen. To be noted: ATP depletion, Kinase-Glo luminescence; series mostly up to 115 µM; activity change, negative = inhibition: at the top concentration. The source says: NIH Molecular Libraries Probe Production Centers Network [MLPCN] NIH Chemical Genomics Center [NCGC] MLPCN Grant: R03 MH085689-01 Assay Submitter (PI): Kent Lai (University of Utah School of Medicine, 50 N Mario Capecchi Drive, Salt Lake City, UT 84132) NCGC Assay Overview The GHMP kinase family is a unique class of important enzymes that plays an essential role in many metabolic processes. It contains more than 170 protein members among which are the galactokinase (GALK) and the CMK enzymes. GALK plays a crucial role in galactose processing and is a potential therapeutic target for Classic Galactosemia (OMIM: 230400). CMK is involved for the non-mevalonate synthesis of isoprenoids precursors and natural products like sterols or ubiquinones which are important to many biological functions. Although the sequence identity between GALK and CMK is low, the three-dimensional structures and active sites are highly similar. Therefore to determine the validity and selectivity of an active compound observed in the GALK qHTS screen (AID: 1868), a bioluminescent counter-screen targeting bacterial CMK was developed. In addition, because the mevalonate independent synthesis of isoprenoids are more prevalent in opportunistic pathogens such as bacteria, CMK is a potential novel therapeutic target where selective inhibitors could be used to determine potential antibacterial effects. The CMK (provided by Kent Lai) was assayed using ATP and 4-diphosphocytidyl-2-C-methyl-D-erythritol (CDP-ME; Echelon, cat# I-M052) as substrates. Promega Kinase-Glo Plus (cat# V3774) technology was used to detect the residual ATP following kinetic reaction. Briefly, the Kinase-Glo Plus contains Ultra-Glo [5] luciferase and D-luciferin which generates a bioluminescence signal from the remaining ATP.
NCGC Assay Protocol Summary: Three uL/well of substrate solution (15 uM ATP, 30 uM CDP-ME, 20 mM HEPES pH8.0, 5 mM MgCl2, 40 mM KCl, 1 mM DTT, 0.01% BSA final concentration) was dispensed into 1536-well, assay plates (Greiner, solid white medium-binding plates) with Aurora Discovery BioRAPTR Flying Reagent Dispenser (FRD; Beckton-Dickenson). […] One uL/well enzyme solution (0.25 ug/mL CDP-Me kinase, 20 mM HEPES pH8.0, 5 mM MgCl2, 40 mM KCl, 1 mM DTT, 0.01% BSA final concentration) was then added using the FRD yielding a total kinase reaction volume of 4 uL/ well. After 1 hour of room temperature incubation, 4 uL Kinase-Glo Plus reagent was added for a final assay volume of 8 uL/well. After 1 min, luminescence was detected with the ViewLux plate reader (Perkin Elmer, Waltham, MA) using a 1 sec exposure time and 2x binning settings.
`Cc1ccc(S(=O)(=O)/N=C2/NC(=O)/C(=C\c3cc(Br)cc(Br)c3O)S2)cc1`: the “activity change, negative = inhibition” value is -13.1% (inactive). With `CCOc1cc(/C=C2/C(=N)N3C(=NC2=O)SN=C3S(C)(=O)=O)ccc1OS(=O)(=O)c1ccccc1`, the “activity change, negative = inhibition” value is -4.75% (inactive).

For the compound `O=C(COc1ccccc1/C=C\c1[nH]c(=O)[nH]c(=O)c1[N+](=O)[O-])Nc1ccccc1`, the “activity change, negative = inhibition” value is -1.25% (inactive).

`N#C/C(=C\c1coc2ccc(O)cc2c1=O)C(=O)Nc1nc2ccccc2s1`: the “activity change, negative = inhibition” value is -9.89% (inactive). As to `CC(C)OC(=O)C(C(=O)C(F)(F)F)c1cc(NS(=O)(=O)c2ccc3ccccc3c2)c2ccccc2c1O` (stereo not given), the “activity change, negative = inhibition” value is 0.739% (inactive). `O=S(=O)(NCc1cccs1)c1ccc(Br)s1`: the “activity change, negative = inhibition” value was 2.41% (inactive). Take `CCS(=O)(=O)C1=NSC2=NC(=O)/C(=C\c3ccc(OS(=O)(=O)c4ccccc4)cc3)C(=N)N21`: the “activity change, negative = inhibition” value was -13.2% (inactive). On to `CS(=O)(=O)c1ccc2c(c1)sc1nc(=O)c(/C=C3/C=CC(=O)C(O)=C3)c(N)n12`, for which the “activity change, negative = inhibition” value was -7.97% (inactive). Take `COCc1cc(CN2CCCC2)c(O)c2ncccc12`: the “activity change, negative = inhibition” value is 2.55% (inactive). Consider `CCN1CCN(CCNC(=O)c2ccc3nc(-c4cccc(C)c4)c(-c4cccc(C)c4)nc3c2)CC1`, for which the “activity change, negative = inhibition” value is -1.48% (inactive).

On to `O=C1/C(=C\c2ccc(O)c(O)c2)C(c2ccccc2)=NN1c1ccccc1`, for which the “activity change, negative = inhibition” value is 6.47% (inactive). Consider `O=C1C=CC2=C3c4cc(O)c(O)cc4CC3(O)COC2=C1O` (stereo not given), for which the “activity change, negative = inhibition” value was -6.18% (inactive). Turning to `CCOc1cc(/C=C2\C(=O)ON=C2c2ccccc2)cc(Br)c1O`, the “activity change, negative = inhibition” value was 2.32% (inactive). With `N#C/C(=C(/O)c1cc2ccccc2o1)c1nc2ccccc2s1`, the “activity change, negative = inhibition” value was -3.31% (inactive).

Turning to `C=CCN1C(=O)/C(=C/c2ccc(OC(C)=O)c(OCC)c2[N+](=O)[O-])SC1=S`, the “activity change, negative = inhibition” value was -15.3% (inactive). `C[C@H](NC(=O)C1CCC(CNC(=O)[C@@H]2CCCN2C(=O)OC(C)(C)C)CC1)C(=O)O` (stereo not given in full): the “activity change, negative = inhibition” value was 3.35% (inactive). Next, `CC(=O)c1ccc(NC(=S)Nc2cccc3cnccc23)cc1`: -3.41% (inactive).

`COC(=O)c1ccc(CSc2ccc3nnc(-c4ccccn4)n3n2)o1`: the “activity change, negative = inhibition” value was -0.879% (inactive).

Turning to `O=C1C=C(N(CCO)Cc2ccccc2)c2ccccc2C1=O`, the “activity change, negative = inhibition” value was -28.7% (inactive). `CC1(C)CC(=O)C2=C(C1)NC(Nc1nc3ccccc3o1)=NC21CCCC1`: the “activity change, negative = inhibition” value was 1.93% (inactive). On to `N#C/C(=C(/O)Cc1cccc2ccccc12)c1nc2ccccc2s1`, for which the “activity change, negative = inhibition” value was -0.506% (inactive). Consider `O=C1c2ccccc2C(=O)C12OC2c1cccc2ccccc12` (stereo not given), for which the “activity change, negative = inhibition” value is -1.36% (inactive). With `S=c1[nH]nc(Cc2sc(-c3ccccc3)nc2-c2ccccc2)o1`, the “activity change, negative = inhibition” value was 1.28% (inactive). Under `Cc1ccc(C)c(CN2C(=O)CSc3ccc(C(=O)NCCN4CCOCC4)cc32)c1` stands -1.65% (inactive).

In the case of `O=c1[nH]c(/C=C/c2ccc([N+](=O)[O-])cc2)c([N+](=O)[O-])c(=O)[nH]1`, the “activity change, negative = inhibition” value is -4.01% (inactive). Under `CS(=O)(=O)C1=NSC2=NC(=O)/C(=C\c3ccc(OS(=O)(=O)c4ccccc4)cc3)C(=N)N21` stands -8.39% (inactive); under `CCOC(=O)C1(Cc2cccc(F)c2)CCN(C(=O)COC)CC1`, 2.45% (inactive); under `O=C(O)c1cccc(S(=O)(=O)N2CCC(n3nnc4cc(C(F)(F)F)ccc43)CC2)c1`, 1.46% (inactive). `COc1cc(/C=C2\C(=O)ON=C2c2ccccc2)cc(Br)c1O`: the “activity change, negative = inhibition” value was -2.63% (inactive).

On to `CCS(=O)(=O)C1=NN2C(=N)/C(=C\c3ccc(OS(=O)(=O)c4ccccc4)cc3)C(=O)N=C2S1`, for which the “activity change, negative = inhibition” value was -28.5% (inactive). Under `O=C1ON=C(c2ccccc2)/C1=C/c1ccc(O)c(O)c1` stands 2.47% (inactive). For the compound `O=C(O)c1ccc(NC2=C/C(=N/S(=O)(=O)c3ccccc3)c3ccccc3C2=O)cc1`, the “activity change, negative = inhibition” value is -4.74% (inactive). As to `CCOC(=O)c1cc(-c2ccc(/C=C3/C(=O)N(c4ccc(C(=O)O)cc4)N=C3C)o2)ccc1Cl`, the “activity change, negative = inhibition” value was -0.967% (inactive). Take `O=C1CCCC2=C1C1(CCCCC1)N=C(Nc1nc3ccccc3o1)N2`: the “activity change, negative = inhibition” value is -2.3% (inactive). Take `Cc1ccc(F)c(NC(=O)/C(C#N)=C(\O)c2ccc(C(C)(C)C)cc2)c1`: the “activity change, negative = inhibition” value was -5.97% (inactive). Under `NS(=O)(=O)c1ccc(NC(=S)NNC(=O)c2ccc(Br)o2)cc1` stands -1.07% (inactive); under `Cc1nn(Cc2noc(C(=O)NCC3CCCO3)n2)c(C)c1Br` (stereo not given), -0.906% (inactive); under `Cc1[nH][nH]c(=O)c1C(c1ccc(-c2ccc(Cl)c(C(=O)O)c2)o1)c1c(C)[nH][nH]c1=O`, -6.09% (inactive).

For `Cc1snc(S(=O)(=O)/C(C#N)=N/Nc2ccc(C(F)(F)F)cc2)c1C#N`, the “activity change, negative = inhibition” value is -2.03% (inactive). As to `CCS(=O)(=O)C1=NSC2=NC(=O)/C(=C\c3ccc(OS(=O)(=O)c4ccccc4)c(OC)c3)C(=N)N21`, the “activity change, negative = inhibition” value is -10.4% (inactive).
